PubChem BioAssay (NCATS)
Results filed as inconclusive are left out. The source made the active and inactive calls. Unless noted, calls follow the shape of the full dose curve.

How the values were obtained:
[1] = qHTS for Inhibitors of the Functional Ribonucleoprotein Complex (vRNP) of Lassa (LASV) Arenavirus: LASV Primary Screen - GLuc reporter signal (AID 1347082; calls by dose curve; tested in HEK293 reporter line; also: nearly all actives have a fitted effect of over 60% in size)
[2] = qHTS for Inhibitors of the Functional Ribonucleoprotein Complex (vRNP) of Lassa (LASV) Arenavirus: Viability assay - alamar blue signal for LASV Primary Screen (AID 1347083; calls by dose curve; tested in HEK293 reporter line; also: nearly all actives have a fitted effect of over 80% in size)
[3] = qHTS for Inhibitors of the Functional Ribonucleoprotein Complex (vRNP) of Lymphocytic Choriomeningitis Arenaviruses (LCMV): Viability assay - alamar blue signal for LCMV Primary Screen (AID 1347085; calls by dose curve; tested in HEK293 reporter line; also: nearly all actives have a fitted effect of over 80% in size)
[4] = biological target: Nucleoprotein (Lymphocytic choriomeningitis virus (strain Armstrong)) (UniProt P09992); experiment: qHTS for Inhibitors of the Functional Ribonucleoprotein Complex (vRNP) of Lymphocytic Choriomeningitis Arenaviruses (LCMV): LCMV Primary Screen - GLuc reporter signal (AID 1347086); also: nearly all actives have a fitted effect of over 70% in size

Measured: Potency
Also: series mostly up to about 57 µM.

Nucleoprotein (Lymphocytic choriomeningitis virus (strain Armstrong)), sequence (P09992 whole entry, looked up): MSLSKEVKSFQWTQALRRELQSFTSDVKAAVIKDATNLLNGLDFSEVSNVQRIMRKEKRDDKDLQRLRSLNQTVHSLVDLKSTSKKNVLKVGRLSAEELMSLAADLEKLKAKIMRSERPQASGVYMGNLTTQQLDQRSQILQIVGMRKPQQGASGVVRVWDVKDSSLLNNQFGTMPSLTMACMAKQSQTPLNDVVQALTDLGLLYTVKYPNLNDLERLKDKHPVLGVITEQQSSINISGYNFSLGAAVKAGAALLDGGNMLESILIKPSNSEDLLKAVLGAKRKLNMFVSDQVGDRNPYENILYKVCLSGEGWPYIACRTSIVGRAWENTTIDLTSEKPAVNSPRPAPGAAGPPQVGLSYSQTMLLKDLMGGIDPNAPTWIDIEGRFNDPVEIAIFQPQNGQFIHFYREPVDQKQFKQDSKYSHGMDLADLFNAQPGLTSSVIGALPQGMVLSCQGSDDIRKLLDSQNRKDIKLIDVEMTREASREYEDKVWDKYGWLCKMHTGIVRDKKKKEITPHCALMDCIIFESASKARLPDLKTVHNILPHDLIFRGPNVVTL

CC(C)(C)CC(=O)OCC(=O)[C@@]1(O)CC[C@H]2[C@@H]3CCC4=CC(=O)C=C[C@]4(C)[C@H]3[C@@H](O)C[C@@]21C
inactive: all assays above

CN(C)CC[C@@H](c1ccc(Cl)cc1)c1ccccn1
inactive: all assays above

CCOC(=O)NNc1nncc2ccccc12
inactive: all assays above

CC(=O)NC(Cc1ccccc1)C(=O)O (configuration not stated)
inactive: all assays above

CC(C)C[C@@H]1[C@H](c2ccccc2)OC(=O)N1CCCN1CCCCCC1
inactive: all assays above

CN(C)C(=O)Oc1cccc([N+](C)(C)C)c1
inactive: all assays above

O=C1OC2(c3ccc(O)cc3Oc3cc(O)ccc32)c2ccccc21
inactive: all assays above

Cc1cc(C(C)(C)C)cc(C)c1CC1=NCCN1
inactive: all assays above

C/C=C/c1ccc(OC)cc1
inactive: all assays above

CC(C)(C)c1ccc(C(=O)CCCCl)cc1
inactive: all assays above

Cc1cccc(C)c1NC(=O)CN1CCCC1
inactive: all assays above

CNC(=O)c1c(I)c(NC(=O)CCCCC(=O)Nc2c(I)c(C(=O)O)c(I)c(C(=O)NC)c2I)c(I)c(C(=O)O)c1I
inactive: all assays above

FC(F)(F)C(F)(F)C(F)(F)C(F)(F)C(F)(F)C(F)(F)C(F)(F)C(F)(F)Br
inactive: all assays above
